Measured values published in PubChem BioAssay (NCATS).
Inconclusive results are not listed. Calls of active or inactive are those of the source. Calls come from the whole dose curve; as a rule, active = well fitted inhibition curve with a large enough effect; inconclusive = small, poorly fitted or top-dose-only effect; inactive = no such curve, though single readings can be large or run the other way.

Test system: Zika virus NS2B-NS3 protease (unlinked)
Assay: Optimization of GU AMC qHTS for Zika virus inhibitors: Unlinked NS2B-NS3 protease assay (AID 1347151); note: nearly all actives have a fitted effect of over 80% in size
Conditions: recombinant ZIKV NS2B-NS3 protease, fluorogenic AMC substrate; series mostly up to 52.5 µM
Excerpt: Avindra Nath, Ph.D., National Institute of Neurological Disorders and Stroke (NINDS), Bethesda, MD
Radhakrishnan Padmanabhan, Ph.D., Georgetown University (GU), Washington D.C.
Zika Virus causes congenital defects, including microcephaly and is associated with Guillain-Barre syndrome, eningoencephalitis and myelitis in infected adult. […] Using a target-based approach, we hope to establish a screening paradigm to uncover novel, cell-active NS2B-NS3 protease (Zika Virus) specific inhibitors from NCATS' collection of small molecules using qHTS.
Early Translation Branch (ETB)
National Center for Advancing Translational Sciences (NCATS), Rockville, MD
National Institute of Health (NIH), Bethesda, Maryland
Padmanabhan lab provided the NS2B hydrophilic domain and NS3 protease domain in a noncovalent complex used for the unlinked assay. Control compound aprotinin is obtained from Thermo Scientific (#78432; Waltham, Massachusetts). NS2B-NS3 AMC substrate (Bz-Nle-Lys-Arg-Arg-AMC; Nle-KRR-AMC) purchased from Bachem (#I-1995; Torrance, CA). Ac-VKTGKR-AMC purchased from Genscript or Bachem, Ac-FAAGKR-AMC purchased from Genscript, Ac-GLVKRR-AMC purchased from Genscript, Ac-LKKR-AMC purchased from Genscript.
GU AMC unlinked NS2B-NS3 protease qHTS protocol:
Briefly, 3 microL of Zika virus unlinked NS2B-NS3 protease (25 nM for linked final concentration), in assay buffer (10 mM Tris-HCl pH 8.0 with 0.01% Tween 20) was dispensed into a 1,536-well solid-bottom black plate (Greiner Bio One, Monroe, NC). Twenty-three nL of compounds (final concentration range 7.28 nM to 114 microM) or control Aprotinin (final concentration range 3.47 nM to 114 microM) were transferred via Wako Pin-tool (Wako Automation, Richmond, VA). […] Plates were then read immediately on a ViewLux High-throughput CCD imager (PerkinElmer, Waltham, MA) equipped with standard UV fluorescence optics (340(30) nm excitation, 450(20) nm emission) then incubated (room temperature, protected from light) for 15 minutes (~20% conversion). The change in fluorescence intensity over the 15-minute reaction period was normalized against no-inhibitor and no-enzyme controls and the resulting percent inhibition data were fitted to a 4-parameter Hill equation. Aprotinin was used as the intraplate control.

For C[C@H]1[C@H]2Cc3ccc(O)cc3[C@]1(C)CCN2CCc1ccccc1, which outcome is on record?
The outcome was “inactive”.

How did the outcome turn out when C[C@@H]1[C@@H]2Cc3ccc(O)cc3[C@@]1(C)CCN2CCc1ccccc1 was run?
The outcome was “inactive”.

For CC(C)OC(=O)Nc1ccccc1, which outcome is on record?
Its outcome is “inactive”.

CC1O[C@@H](O[C@@H]2C(O)C[C@H](O[C@@H]3C(O)C[C@@H](OC4CC[C@@]5(C)C6CC[C@]7(C)C(C8=CC(=O)OC8)CC[C@@]7(O)C6CC[C@@H]5C4)OC3C)OC2C)CC(O)[C@H]1O (stereo partly drawn) was tested. Which outcome did it give?
The outcome was “inactive”.

How did the outcome turn out when CN1CC[C@@]23CCCC[C@@H]2[C@@H]1Cc1ccc(O)cc13 was run?
The outcome was “inactive”.

With C[C@H]1O[C@@H](O[C@H]2[C@@H](O)C[C@@H](O[C@H]3[C@@H](O)C[C@H](O[C@H]4CC[C@@]5(C)[C@H](CC[C@@H]6[C@@H]5CC[C@]5(C)[C@@H](C7=CC(=O)OC7)CC[C@]65O)C4)O[C@@H]3C)O[C@@H]2C)C[C@H](O)[C@@H]1O as the compound, how does the outcome read?
The outcome was “inactive”.

Which outcome does the source give for CN1CC[C@@]23CCCCC2C1Cc1ccc(O)cc13 (stereo partly drawn) here?
The outcome was “inactive”.

C=CCN1CCC2(C)c3cc(O)ccc3CC1C2C (stereo not drawn) was tested. Which outcome did it give?
Its outcome is “inactive”.

COC1C(O)C(C)O[C@@H](OC2CC[C@@]3(C)C4CC[C@]5(C)C(C6=CC(=O)OC6)CC[C@@]5(O)C4CC[C@@H]3C2)C1O (stereo partly drawn) was tested. Which outcome did it give?
Its outcome is “inactive”.

With C[C@H]1O[C@@H](O[C@H]2[C@@H](O)C[C@H](O[C@H]3[C@@H](O)C[C@H](O[C@H]4CC[C@]5(C)C6CC[C@]7(C)[C@@H](C8=CC(=O)OC8)CC[C@]7(O)C6CC[C@@H]5C4)O[C@@H]3C)O[C@@H]2C)C[C@H](O)[C@@H]1O (stereo partly drawn) as the compound, how does the outcome read?
Its outcome is “inactive”.

Which outcome does the source give for CC1OC(O[C@H]2C[C@@H](O)[C@]3(CO)[C@H]4[C@H](O)C[C@]5(C)[C@@H](C6=CC(=O)OC6)CC[C@]5(O)[C@@H]4CC[C@]3(O)C2)C(O)C(O)C1O (stereo partly drawn) here?
Its outcome is “inactive”.

How did the outcome turn out when C[C@@H]1O[C@@H](O[C@H]2C[C@@H](O)[C@]3(CO)C4C(CC[C@]3(O)C2)[C@@]2(O)CC[C@H](C3=CC(=O)OC3)[C@@]2(C)C[C@H]4O)[C@H](O)[C@H](O)[C@H]1O (stereo partly drawn) was run?
The outcome was “inactive”.

For Cc1ccc2c(c1)[C@]13CCCC[C@@H]1[C@H](C2)N(C)CC3, which outcome is on record?
Its outcome is “inactive”.
